Sampled rows, rich in hits. Any-hit rate of the full collection: about 11%.
BAZ2B inh: blocks human BAZ2B; Q9UIF8; AlphaScreen BAZ2B-H3K14Ac peptide displacement; Potency, µM (highest dose often 114 µM), inactives show top-dose activity change, negative = inhibition, hits mostly inhibitors; actives 4.4% (n = 360,000); AID 504333; note: potency is the fitted concentration of half-maximal effect; % is set by controls: 0 for no effect and ±100 for the full control effect; nearly all actives have a fitted effect of over 60% in size
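Protein-peptide AlphaScreen: BAZ2B 50 nM, b-H3K14Ac 50 nM, 1x PBS pH 7.4 + 0.01% Tween-20. Preincubation 30 min RT; cpd 30 min RT (top 110 uM); beads 20 min RT, light-protected.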
HP1b chromo inh: inhibitors of HP1-beta chromodomain binding to methylated histone tails | AlphaScreen HP1-beta / biotin-H3K9me3 peptide binding | Potency, µM (series often up to 114 µM), inactives show at the top dose activity change, negative = inhibition, hits mostly inhibitors | actives 0.56% (n = 390,000) | AID 540317; note: potency is the fitted concentration of half-maximal effect; nearly all actives have a fitted effect of over 70% in size
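HP1-beta protein (50 nM final) preincubated 30 min at room temperature with biotinylated H3(1-18)K9me3 peptide (50 nM) in PBS pH 7.4, 0.01% Tween-20, then compound added for 30 min. AlphaScreen streptavidin donor/nickel chelate acceptor beads (10 ug/mL final), 30 min dark, luminescence read.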
PI5P4Ka inh: inhibitors of human PI5P4K alpha | P48426 | PI5P4Kalpha enzyme, ADP-Glo luminescence, 60 min; stronger effect = lower value | max response, % | actives 1.2% (n = 330,000); active = max response of -50% or lower; inconclusive = between -30% and -50%; inactive = -30% or higher; note: value at the top dose of about 77 µM; % is set by controls: 0 for no effect and ±100 for the full control effect
Target sequence (P48426 whole entry, looked up): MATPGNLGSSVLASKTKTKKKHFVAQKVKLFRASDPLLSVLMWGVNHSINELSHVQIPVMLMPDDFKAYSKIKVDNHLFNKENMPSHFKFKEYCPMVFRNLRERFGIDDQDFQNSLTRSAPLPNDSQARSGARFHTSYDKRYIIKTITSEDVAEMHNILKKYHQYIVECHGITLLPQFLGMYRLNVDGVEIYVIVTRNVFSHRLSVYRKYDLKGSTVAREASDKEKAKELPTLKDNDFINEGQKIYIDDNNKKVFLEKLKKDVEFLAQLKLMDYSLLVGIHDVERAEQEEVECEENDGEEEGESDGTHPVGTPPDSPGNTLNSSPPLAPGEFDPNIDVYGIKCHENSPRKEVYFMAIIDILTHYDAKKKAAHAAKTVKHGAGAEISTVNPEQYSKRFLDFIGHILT
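Luminescence from ADP-Glo served as readout of PI5P4Kalpha activity in a qHTS format. Reaction: enzyme, substrate, compound, ATP at 5 microM final, 60 min at RT.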
L3MBTL1 block: inhibitors of human L3MBTL1 | AlphaScreen L3MBTL1–H3K9me1 peptide binding | Potency, µM (series often up to 57.1 µM), inactives show at the highest dose activity, negative = inhibition, usual class: inhibitors | actives 0.66% (n = 230,000); note: potency is the fitted concentration of half-maximal effect; % is set by controls: 0 for no effect and ±100 for the full control effect; nearly all actives have a fitted effect of over 60% in size
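Displacement of a biotinylated histone H3(1-15) peptide monomethylated at Lys9 (75 nM) from L3MBTL1 (50 nM) was measured by AlphaScreen after a 30 min room-temperature compound incubation; cefsulodin titration served as intraplate control.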
G9a inh: inhibitors of human histone lysine methyltransferase G9a. G9a H3K9 monomethylation, AlphaScreen, 2 h. Potency, µM (doses to about 102 µM), for inactives: top-dose activity, negative = inhibition, actives largely listed as inhibitors. actives 8.8% (n = 350,000); note: potency is the fitted concentration of half-maximal effect; % is set by controls: 0 for no effect and ±100 for the full control effect; nearly all actives have a fitted effect of over 75% in size
Target sequence (Q96KQ7 913-1193 limits assumed): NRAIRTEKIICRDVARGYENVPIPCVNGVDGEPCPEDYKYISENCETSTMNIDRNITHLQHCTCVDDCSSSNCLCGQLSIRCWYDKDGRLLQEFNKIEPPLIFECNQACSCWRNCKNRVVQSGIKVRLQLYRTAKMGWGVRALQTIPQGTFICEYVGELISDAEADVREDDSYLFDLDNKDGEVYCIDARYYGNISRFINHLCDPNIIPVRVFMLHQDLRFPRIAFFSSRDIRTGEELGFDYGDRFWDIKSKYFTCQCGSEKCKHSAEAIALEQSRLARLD
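Signal arises when biotinylated H3K9 peptide, once monomethylated, bridges streptavidin donor and antibody-captured acceptor beads. Enzyme at 20 nM was preincubated 15 min with test compounds; peptide 500 nM and SAM 20 uM then reacted for 2 h.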
JMJD2A Tudor inh: JMJD2A Tudor domain (human) inhibition. Potency, µM (top dose mostly 114 µM), inactives show at the top dose activity change, negative = inhibition, hits mostly inhibitors. AID 504339. AlphaScreen JMJD2A-Tudor / H3K4me3 peptide binding. actives 4.4% (n = 390,000); note: potency is the fitted concentration of half-maximal effect; % is set by controls: 0 for no effect and ±100 for the full control effect; nearly all actives have a fitted effect of over 50% in size
* = called active by the depositor; u = inconclusive; x = no result given; [ ] = dose if it differs, or a comment. Unless noted, calls come from the whole dose curve; as a rule, active = well fitted inhibition curve with a large enough effect; inconclusive = small, poorly fitted or top-dose-only effect; inactive = no such curve, though single readings can be large or run the other way.

SMILES | BAZ2B inh | HP1b chromo inh | PI5P4Ka inh | L3MBTL1 block | G9a inh | JMJD2A Tudor inh
Nc1nc(C(=O)N2CCOCC2)nn1C(=O)c1ccc(Cl)cc1 | -18% | 70% | 6 | 17% | 35µM* | 3%
O=c1c2c3c(sc2n2c(=S)[nH]nc2n1-c1ccccc1)CCC3 | -2% | 4% | -19 | x | x | 3.2µM*
COc1ccc(CC(=O)Nc2sc3c(c2C(=O)Nc2cccc(Cl)c2)CCCCC3)cc1 | -2% | 2% | x | x | -1%[59 µM] | -20%
c1ccc(COc2cccc(CNCc3cccnc3)c2)cc1 | 50µM* | 19% | 6 | -1% | u | u
CCCN(CCC)CCCNC(=S)Nc1ccc2nc(N3CCN(CC)CC3)cc(C)c2c1 | -7% | 11%[57 µM] | -7 | x | 50µM* | -3%
C1CN(CC23CC4CC(CC(C4)C2)C3)CCO1 | 4% | 31% | 8 | 9% | 7.9µM* | 0%
O=S(=O)(O)c1cccc2cccnc12 | x | 23% | x | x | x | u
CC(C)C(=O)NC(c1ccco1)c1c(O)ccc2ccccc12 (stereo not given) | -34% | -5% | x | -1% | 32µM* | u
COc1cccc(-n2c(SCc3ccc(F)cc3)nc3c([nH]c4ccccc43)c2=O)c1 | -2% | 19%[57 µM] | x | x | 1%[59 µM] | -31%
Cc1ccc(CN2CCCn3nc(C(=O)NCc4cc(C)ccc4C)cc3C2=O)cc1 | -20% | 7% | x | x | 5%[59 µM] | -28%
O=C(Nc1ccccc1)c1ccc(Br)c(S(=O)(=O)N2CCCCC2)c1 | -13% | 46% | x | x | -19%[59 µM] | -23%
CCC[C@H]1NC(=O)[C@H](C)N(C)C(=O)C(C)(C)C(=O)C(C)NC(=O)[C@H](Cc2ccc(OC)cc2)N(C)C(=O)[C@H](C(C)C)N(C)C(=O)CNC(=O)[C@H](CC(C)C)N(C)C(=O)CNC(=O)[C@H]([C@@H](C)CC)OC(=O)[C@H]1C (stereo not given in full) | x | -6% | -3 | -8% | x | 22µM*
Cc1noc(C)c1C(=O)Nc1cc(S(=O)(=O)N2CCCCC2)ccc1N(C)C | 10% | 12% | -7 | 0% | 40µM* | -19%
Cc1sc2ncn(CC(=O)Nc3ccc(C(F)(F)F)cc3)c(=O)c2c1S(=O)(=O)N1CCN(C)CC1 | -8% | -6% | x | x | -4%[59 µM] | -17%
COc1ccc(Oc2ccc(/C=C/C(=O)c3ccc(O)cc3)cc2[N+](=O)[O-])cc1 | u | -24% | -8 | -5% | 40µM* | u
Cc1nc(C)c(CCNC(=O)c2ccccc2)s1 | -7% | 22% | -3 | 9% | 10%[59 µM] | 1%
Cc1c(O)c(=O)ccn1Cc1ccccc1 | u | 52% | 3 | 1% | 32µM* | -8%
CC(C)c1ccc(OCCCN2CCCC2)cc1 | 56µM* | -26% | 7 | x | -10% | 56µM*
COc1ccc(-c2nc3c4ccccc4ccn3c2CN2CCCCC2)cc1 | u | -3% | 5 | -4% | 40µM* | u
Cc1ccc(N(CC(=O)NCc2ccco2)C(=O)CCC(=O)Nc2nccs2)c(C)c1 | -10% | -15% | -1 | x | 71µM* | -14%
Cc1ccccc1Cn1c(CN2CCC(C(=O)NCc3cccnc3)CC2)cc2ccccc21 | u | 7% | x | x | -32%[59 µM] | -34%
COC(=O)c1c(C)[nH]c(O)c1C=Nc1ccc(Oc2ccccc2)cc1 | -17% | -20% | -3 | 8% | -21% | u
O=C1C(Cc2ccccc2)Nc2ncnc(N3CCOCC3)c2N1Cc1ccc(Cl)cc1 (stereo not given) | -26% | 18% | -4 | -5% | 4.5µM* | u
Cn1c(=O)c2ncn(CC(=O)NCCOc3ccc(C(C)(C)C)cc3)c2n(C)c1=O | 0% | 5% | 2 | 6% | 40µM* | -2%
Cn1c(N)nc2nc[nH]c2c1=S | x | 46% | 0 | x | x | 40µM*
SMILES | BAZ2B inh | HP1b chromo inh | PI5P4Ka inh | L3MBTL1 block | G9a inh | JMJD2A Tudor inh
Cc1ccc(-n2ncc(C(=O)NC3CCCCC3)c2C2CCN(C(=O)OC(C)(C)C)CC2)cc1 | 15%[57.1 µM] | 44% | x | x | -3%[59 µM] | -21%
O=C(CCc1ccccc1)NNC(=O)CCc1ccccc1 | -11% | 39% | 0 | -6% | 13% | 6%
O=c1[nH]c(=S)c2[nH]c(=S)n(-c3ccccc3)c2[nH]1 | x | u | -84* | x | x | 20µM*
CCCCC(=O)Nc1ccc(C(=O)NNC(=O)CCCOc2ccc(Cl)cc2Cl)cc1 | 4% | 8% | -7 | 5% | 50µM* | -32%
COC(=O)CN1CCN(C(c2ccccc2)c2ccccc2)CC1 | 8% | 28% | x | 1% | 56µM* | -23%
Cc1cc(NC(=O)c2c(-c3ccccc3Cl)noc2C)no1 | 15% | 21% | 1 | -3% | -5% | -1%
COc1cc2nc(SCc3cccc(Cl)c3)n3nc(CCn4nc(C)cc4C)nc3c2cc1OC | x | 12% | x | x | -42%[59 µM] | -23%
CCCCC/C=C\C/C=C\C/C=C\C=C\C(=O)CCCC(=O)O | x | x | x | x | 34%[59 µM] | x
COc1ccc(N2CCN(CC(=O)Nc3cccc(S(=O)(=O)N4CCOCC4)c3)CC2)cc1 | 35µM* | -65% | 2 | -6% | 14µM* | 7.9µM*
O=S(=O)(O)c1cc2oc(-c3ccccc3)nc2c2ccccc12 | 6% | 36% | -3 | -1% | 13%[12.7 µM] | -19%
COc1cc(-c2noc(C)c2C(=O)NCCc2c[nH]c3ccccc23)cc(OC)c1OC | 50µM* | 14% | 1 | 0% | 32µM* | u
Cc1ccc(NS(=O)(=O)c2ccccc2)c(C)c1 | x | 12% | x | x | x | 50µM*
COc1ccc(S(=O)(=O)NC2CCCCC2)cc1-n1cnnn1 | -25% | -5% | -27 | 5% | -3% | 79µM*
Cc1ccc(C)c2sc(N3CCN(C(=O)c4ccc([N+](=O)[O-])o4)CC3)nc12 | -32% | u | 19 | -4% | u | -30%
CCC1CN(C(=O)N2CCC(C(=O)N3CCN(c4ccccc4)CC3)CC2)c2ccccc2O1 (stereo not given) | -28% | 18% | x | x | -44%[59 µM] | -28%
Cc1cc(C)c2c(N)c(C(=O)NCc3ccco3)sc2n1 | -2% | 30% | -10 | -17% | 10µM* | -12%
COc1cc(C(=O)c2nccc3cc(OC)c(OC)cc23)c([N+](=O)[O-])cc1OC | u | 7% | 2 | -4% | 45µM* | u
COc1cc(OC)c(N(C)C(=O)CSc2c3c(nc4ccc(Cl)cc24)CCCC3)cc1Cl | x | 18% | x | x | u | -35%
Cc1ccc2nsnc2c1NC(=O)c1cncc(Br)c1 | 4% | 22% | 0 | x | 56µM* | -13%
COc1ccc(NC(=O)CN2CCN(c3ccccc3F)CC2)cc1 | -24% | 26% | 3 | -3% | u | -1%
COc1cc(OC)c2c(-c3ccccc3)cc(=O)oc2c1C(CCN1CCCC1)c1ccc2c(c1)OCO2 (stereo not given) | -38% | -9% | -22 | x | -47%[59 µM] | u
COc1cc(C)ccc1OCCn1c(-c2ccc(Cl)cc2)nc2ccccc2c1=O | -12% | 38% | x | x | -20%[59 µM] | 5%
CC(=O)c1cccc(Nc2nn(-c3ccc(OC(F)(F)F)cc3)nc2C(C)=O)c1 | -2% | 29% | x | x | 4%[59 µM] | -14%

Screens from PubChem.
